Test systems include DU-145 prostate; K-562 leukemia; MALME-3M melanoma; MDA-MB-231 breast; RXF 393 renal; SF-268 CNS; SF-295 CNS; SF-539 CNS; M14 melanoma.
Holding throughout (experiment): NCI-60 one-dose screen, 48 h (100 = growth as untreated, 0 = no growth, -100 = all killed)
The next assay relates to UACC-257 melanoma. The settings on record: 10 µM unless noted.

About 83,000 compounds went through this panel and 20% of them were active in at least one assay; those are over-represented in the sample as a whole.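 Treatment: one concentration, 48 hours, 96-well format. Scoring: percent growth, with anything below 10 considered active.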 A number with no mark means an inactive call. Calls of active or inactive are those of the source.

Take `CN(C)C(=O)c1ccc(SC(=S)NCc2ccccc2)cc1`: the growth in the assay with DU-145 prostate (10 µM) is 111%; in the assay on DU-145 prostate (100 µM), 10.1%; in the assay on K-562 leukemia (10 µM) it was 82.6%; in the assay on K-562 leukemia (100 µM), 3.9% (active); in the assay with MALME-3M melanoma (10 µM) it was 108%; in the assay on MALME-3M melanoma (100 µM), -12.7% (active). For the same compound, the growth with MDA-MB-231 breast (10 µM) was 109%; in the assay with MDA-MB-231 breast (100 µM), 13.3%; with RXF 393 renal (10 µM) it was 108%; with RXF 393 renal (100 µM), -72.4% (active); with SF-268 CNS (10 µM) it was 124%; in the assay on SF-268 CNS (100 µM) it was 50.2%. Further, the growth was 119% in the assay on SF-295 CNS (10 µM); 26.3% in the assay on SF-295 CNS (100 µM); 102% in the assay with SF-539 CNS (10 µM); -62.3% (active) in the assay on SF-539 CNS (100 µM); 18.4% [100 µM] in the assay with UACC-257 melanoma; 103% in the assay on M14 melanoma (10 µM). Besides, the growth in the assay with M14 melanoma (100 µM) is -42% (active).

Regarding `Cc1ccc2c(ccc3c[n+]4c5ccccc5ccc4n32)c1`, the growth was 20.7% in the assay with DU-145 prostate (10 µM unless noted); 6.39% (active) in the assay with K-562 leukemia (10 µM unless noted); -45.5% (active) in the assay on MALME-3M melanoma (10 µM unless noted); 19.6% in the assay on MDA-MB-231 breast (10 µM unless noted); 28.9% in the assay with RXF 393 renal (10 µM unless noted); 1.4% (active) in the assay on SF-268 CNS (10 µM unless noted). The growth in the assay on SF-295 CNS (10 µM unless noted) is -1.86% (active); in the assay with SF-539 CNS (10 µM unless noted) it was -3.04% (active); with UACC-257 melanoma, -36% (active).

Regarding `O=C1c2ccccc2C(=O)c2sc(Nc3cccc(Cl)c3)nc21`, the growth was -93.9% (active) in the assay on DU-145 prostate (10 µM unless noted); 6.87% (active) in the assay with K-562 leukemia (10 µM unless noted); -89.9% (active) with MALME-3M melanoma (10 µM unless noted); -8.62% (active) with MDA-MB-231 breast (10 µM unless noted); -11.5% (active) in the assay with RXF 393 renal (10 µM unless noted); -7.47% (active) in the assay with SF-268 CNS (10 µM unless noted). In addition, the growth was 66.2% in the assay with SF-295 CNS (10 µM unless noted), -91.5% (active) in the assay with SF-539 CNS (10 µM unless noted) and -74.9% (active) in the assay on UACC-257 melanoma.

As to `CCC(CCCN(CC)CCc1ccccc1)OC(=O)c1cc(OC)c(OC)c(OC)c1` (stereo unspecified), the growth in the assay with DU-145 prostate (10 µM unless noted) was 104%; in the assay with K-562 leukemia (10 µM unless noted), 76.4%; with MALME-3M melanoma (10 µM unless noted), 98.9%; in the assay on MDA-MB-231 breast (10 µM unless noted), 78.8%; with RXF 393 renal (10 µM unless noted), 89.7%; in the assay with SF-268 CNS (10 µM unless noted), 82.7%. In addition, the results for the growth in the assay on SF-295 CNS (10 µM unless noted), in the assay on SF-539 CNS (10 µM unless noted) and with UACC-257 melanoma were 90.1%, 93.1% and 85.4%, respectively.

For `CCCCCCC(C)c1ccccc1O` (stereo unspecified) (tested in a mixture with another compound), the growth with DU-145 prostate (10 µM unless noted) is 116%; in the assay with K-562 leukemia (10 µM unless noted) it was 106%; with MALME-3M melanoma (10 µM unless noted), 106%; in the assay with MDA-MB-231 breast (10 µM unless noted), 104%; in the assay with RXF 393 renal (10 µM unless noted), 113%; in the assay on SF-268 CNS (10 µM unless noted) it was 112%. For the same compound, the figures for the growth in the assay on SF-295 CNS (10 µM unless noted), in the assay with SF-539 CNS (10 µM unless noted) and with UACC-257 melanoma were 116%, 99.3% and 117%, respectively.

Take `Oc1c(Br)c(Br)c(O)c(Br)c1Br`: the growth was 112% with DU-145 prostate (10 µM unless noted); 7.81% (active) with K-562 leukemia (10 µM unless noted); 56.5% in the assay with MALME-3M melanoma (10 µM unless noted); 116% with MDA-MB-231 breast (10 µM unless noted); 12.5% in the assay on RXF 393 renal (10 µM unless noted); 108% in the assay on SF-268 CNS (10 µM unless noted). The results for the growth in the assay on SF-295 CNS (10 µM unless noted), in the assay with SF-539 CNS (10 µM unless noted) and in the assay on UACC-257 melanoma were 107%, 119% and 117%, respectively.

With `O=C(CC1(O)C(=O)Nc2c(Cl)ccc(Cl)c21)c1ccc(Cl)cc1Cl` (stereo unspecified), the growth was 103% with DU-145 prostate (10 µM unless noted); 93.6% in the assay with K-562 leukemia (10 µM unless noted); 100% in the assay on MALME-3M melanoma (10 µM unless noted); 109% in the assay on MDA-MB-231 breast (10 µM unless noted); 94.5% in the assay with RXF 393 renal (10 µM unless noted); 97.4% with SF-268 CNS (10 µM unless noted). Moreover, the figures for the growth in the assay with SF-295 CNS (10 µM unless noted), in the assay with SF-539 CNS (10 µM unless noted) and with UACC-257 melanoma were 100%, 103% and 78.8%, respectively.

As to `Oc1c(Cl)c2ccccc2c2ccccc12`, the growth in the assay on DU-145 prostate (10 µM unless noted) was 102%; in the assay on K-562 leukemia (10 µM unless noted) it was -12.5% (active); with MALME-3M melanoma (10 µM unless noted) it was 123%; with MDA-MB-231 breast (10 µM unless noted), 95.5%; in the assay on RXF 393 renal (10 µM unless noted) it was 116%; in the assay on SF-268 CNS (10 µM unless noted) it was 104%. Besides, the growth with SF-295 CNS (10 µM unless noted) is 120%; in the assay on SF-539 CNS (10 µM unless noted) it was 107%; with UACC-257 melanoma, 103%.

Regarding `O=C1C=CC(=O)N1C1c2ccccc2-c2ccccc21`, the growth was 103% in the assay with DU-145 prostate (10 µM unless noted); 18.5% in the assay with K-562 leukemia (10 µM unless noted); 90.1% in the assay with MALME-3M melanoma (10 µM unless noted); 97.9% in the assay with MDA-MB-231 breast (10 µM unless noted); 80.5% in the assay with RXF 393 renal (10 µM unless noted); 102% with SF-268 CNS (10 µM unless noted). In addition, the growth in the assay on SF-295 CNS (10 µM unless noted) was 99.5%; with SF-539 CNS (10 µM unless noted), 98.3%; with UACC-257 melanoma, 85.7%.

For `NC(=O)/C=C/C(=O)c1c(Cl)cccc1Cl`, the growth was -75.9% (active) with DU-145 prostate (10 µM unless noted); -19.2% (active) with K-562 leukemia (10 µM unless noted); -68.4% (active) in the assay on MALME-3M melanoma (10 µM unless noted); -79.1% (active) in the assay on MDA-MB-231 breast (10 µM unless noted); -41.6% (active) in the assay with RXF 393 renal (10 µM unless noted); -57.3% (active) in the assay with SF-268 CNS (10 µM unless noted). Also, the growth in the assay with SF-295 CNS (10 µM unless noted) was 81.9%; in the assay on SF-539 CNS (10 µM unless noted), -95.4% (active); in the assay on UACC-257 melanoma, -81.7% (active); in the assay on M14 melanoma (10 µM unless noted) it was -96.5% (active).

As for `Cc1ccc(N=C=C(c2ccccc2)c2ccccc2)cc1`, the growth with DU-145 prostate (10 µM unless noted) is 108%; in the assay on K-562 leukemia (10 µM unless noted) it was 8.39% (active); with MALME-3M melanoma (10 µM unless noted), 95%; with MDA-MB-231 breast (10 µM unless noted) it was 83.3%; with RXF 393 renal (10 µM unless noted), 92.5%; with SF-268 CNS (10 µM unless noted), 93.5%. Moreover, the growth with SF-295 CNS (10 µM unless noted) was 98%; with SF-539 CNS (10 µM unless noted), 91%; in the assay with UACC-257 melanoma, 89.1%; in the assay on M14 melanoma (10 µM unless noted), -7.3% (active).

As to `C[N+](C)=c1ccc2nc3c(cc(NCCCNc4cc5oc6cc(=[N+](C)C)ccc-6nc5c5ccccc45)c4ccccc43)oc-2c1`, the growth in the assay on DU-145 prostate (10 µM unless noted) was -100% (active); in the assay with K-562 leukemia (10 µM unless noted), -0.99% (active); in the assay on MALME-3M melanoma (10 µM unless noted), 35.6%; with MDA-MB-231 breast (10 µM unless noted), -36.2% (active); with RXF 393 renal (10 µM unless noted), 58.2%; with SF-268 CNS (10 µM unless noted), 55%. In addition, the growth in the assay on SF-295 CNS (10 µM unless noted) was 45%; in the assay on SF-539 CNS (10 µM unless noted), -9.59% (active); in the assay on UACC-257 melanoma it was 65.1%; in the assay on M14 melanoma (10 µM unless noted), 28.9%.

The record behind these values is PubChem BioAssay (NCI).
